aSyn yeast inh: inhibitors of alpha-synuclein toxicity in yeast; Yeast expressing alpha-synuclein, growth rescue, BacTiter-Glo, 24 h; Potency, µM (titrated, usually from 46.1 µM), for inactives: at the top dose growth rescue (activation), hits mostly activators; 0.14% of 370,000 active; AID 652106; also: % of control where 0% means no effect; nearly all actives have a fitted effect of over 65% in size
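Galactose-induced alpha-syn yeast (OD600=0.02, raffinose-pregrown) + pinned cpd, 24 hr, 30 deg C; growth by BacTiter-Glo luminescence. Growth restoration scores as activation.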
Abeta yeast res: compounds reversing amyloid beta toxicity in yeast. yeast expressing A-beta42, growth rescue, OD600, 48 h; response scale: 0% DMSO, 100% iron-clioquinol control. Potency, µM (series often up to 46.1 µM), hits mostly activators. 0.063% of 410,000 active. AID 1347071; also: nearly all actives have a fitted effect of over 55% in size
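Yeast A-beta toxicity model in growth medium with pinned compounds, 48 h at 30 C; growth read as absorbance at 600 nm. Normalized to FeCl3/clioquinol equimolar mix (positive) and DMSO (negative).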
FUS yeast rescue: rescues growth of FUS-expressing yeast | 0.24% of 390,000 active | Potency, µM (highest dose often 76.6 µM), actives largely listed as activators | S. cerevisiae FUS-expressing, growth rescue, OD600, 24 h;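 also: plate controls were DMSO vehicle for no effect and reference control for full effect; nearly all actives have a fitted effect of over 55% in size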
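Restored growth of FUS-toxic S. cerevisiae, read as 600 nm absorbance after 24 h at 30C in galactose medium (starting OD 0.005). Controls CP55940 and DMSO.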
Mito fusion yeast: inhibitors of mitochondrial division or activators of mitochondrial fusion. S. cerevisiae fusion-defective mutant growth rescue, CellTiterGlo 48 h. AID 485298. 0.23% of 320,000 active. Potency, µM (highest dose often 46.1 µM), for the others: top-dose growth rescue (activation), usual class: activators; also: % of control where 0% means no effect; nearly all actives have a fitted effect of over 45% in size
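Yeast fusion mutant, YPEG (non-fermentable carbon), compound, 48 h at 37C non-permissive; CellTiterGlo added, 10 min RT, luminescence read. Rescued growth = division inhibition.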
TDP43 rescue: rescues yeast growth from TDP-43 toxicity | TDP-43 expressing yeast growth rescue, BacTiter-Glo, 24 h | Potency, µM (titrated, usually from 46.1 µM), for the others: at the top dose growth rescue (activation), usual class: activators | 1.8% of 410,000 active | AID 652104; also: % of control where 0% means no effect; nearly all actives have a fitted effect of over 50% in size
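Growth rescue of TDP-43-toxic yeast measured as ATP luminescence (BacTiter-Glo). Cells grown to mid-log in raffinose, induced in galactose at OD600=0.02, exposed to compound 24 hr at 30 deg C.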
Starred values were filed as active, the others as inactive; [ ] = another dose, or the depositor's remark. An excerpt weighted towards active compounds, which were near 2.2% of everything screened. Calls follow the shape of the dose curve; as a rule, active = well fitted curve in the direction sought with a large enough effect; inconclusive = small, poorly fitted or top-dose-only effect, or another doubt; inactive = no such curve, though single readings can be large; an effect the other way counts as inactive or inconclusive. Potency is read from the fitted curve at half-maximal effect.

O=C1c2ccccc2C(=O)N1CCCc1c[nH]c2ccc(Cl)cc12 was read as aSyn yeast inh 5%, Abeta yeast res inactive, Mito fusion yeast 18µM* and TDP43 rescue 10µM*.
For O=C(c1cnn(-c2ccc(F)cc2)c1-n1cccc1)N1CCN(c2cccc(Cl)c2)CC1 the results were aSyn yeast inh 2%, Abeta yeast res inactive, FUS yeast rescue inactive and TDP43 rescue 13µM*.
Screening COc1ccccc1N1CCN(S(=O)(=O)c2ccc(-c3ccno3)cc2OC)CC1 returned Abeta yeast res inactive, FUS yeast rescue inactive and TDP43 rescue 13µM*.
For CC(=O)C(Sc1ncnc2sc3c(c12)CCCC3)C(C)=O the results were aSyn yeast inh inconclusive, Abeta yeast res inconclusive, FUS yeast rescue inactive, Mito fusion yeast 29% and TDP43 rescue 18µM*.
Screening CCOC(=O)c1sc(NC(=O)Nc2ccccc2F)nc1C returned aSyn yeast inh -1%, Abeta yeast res inactive, FUS yeast rescue inactive, Mito fusion yeast 4% and TDP43 rescue 16%.
`CCOc1ccc(C(=O)OC(C)C(=O)N2CCN(Cc3ccccc3)CC2)cc1` (stereo not drawn) gave aSyn yeast inh -2%, Abeta yeast res inactive, FUS yeast rescue inactive and TDP43 rescue 3.2µM*.
For COc1cccc(CNS(=O)(=O)c2cc(Br)ccc2Br)c1 the results were aSyn yeast inh inconclusive, Abeta yeast res inactive, FUS yeast rescue inactive and TDP43 rescue 18µM*.
Cc1cccc(C)c1OCCOC(=O)c1n[nH]c2ccccc12 was read as aSyn yeast inh 2%, Abeta yeast res inconclusive, FUS yeast rescue inactive, Mito fusion yeast -4% and TDP43 rescue -12%[1.82 µM].
For COC(=O)c1sc(C(C)(C)C)cc1CS(=O)(=O)c1ccccn1 the results were aSyn yeast inh -5%, Abeta yeast res inactive, FUS yeast rescue inactive, Mito fusion yeast 0% and TDP43 rescue 7%.
Screening S=C(NCc1cccc(Cl)c1)OC1CCC12CCC(c1ccccc1)CC2 (stereo not drawn) returned FUS yeast rescue inactive.
COC(=O)N1C(=O)[C@@](c2ccccc2)(C2CCCCC2)N1C(=O)OC was read as aSyn yeast inh 1%, Abeta yeast res inactive, FUS yeast rescue inactive, Mito fusion yeast -1% and TDP43 rescue 18µM*.
Cc1ccc(F)c(S(=O)(=O)NC(=O)C2(C)CCN2C(=O)C2(c3ccc(Cl)cc3)CCC2)c1 (stereo not drawn) was read as aSyn yeast inh -5%, Abeta yeast res inactive, FUS yeast rescue inactive and TDP43 rescue inconclusive.
Screening C1=CN2CC=Cc3cc(/C=C/c4ccnc5ccccc45)cc(c32)C1 returned aSyn yeast inh -21%.
`CCN(c1cc(C)cc(C)c1)S(=O)(=O)c1nnc(NC(=O)c2ccccc2C)s1` gave Abeta yeast res inactive, FUS yeast rescue inactive and TDP43 rescue 15%.
`COc1cc2nc(N3CCN(C)CC3)nc(NC3CCN(Cc4ccccc4)CC3)c2cc1OC` gave aSyn yeast inh -5%.
CCCCc1ccc(NC(=O)CC(C)(C)C)cc1 was read as aSyn yeast inh 2%, Abeta yeast res inactive, FUS yeast rescue inactive and TDP43 rescue 20µM*.
CCOc1ccc(CC(=O)NCCS(=O)(=O)N2CCN(c3ccccc3OC)CC2)cc1 was read as Abeta yeast res inactive, FUS yeast rescue inactive and TDP43 rescue 14%.
c1ccc(-n2nnnc2-c2cccc3ccccc23)cc1 was read as aSyn yeast inh 5%, Abeta yeast res inactive and TDP43 rescue 14µM*.
`O=S(=O)(c1ccc(Cl)cc1)N1CCN=C1SCc1cccc(Cl)c1` gave aSyn yeast inh inconclusive, Abeta yeast res inactive, Mito fusion yeast 23% and TDP43 rescue 5%.
`Cc1cc2c([nH]c3ccccc32)c2c1OC(C)(C)C=C2` gave aSyn yeast inh 2%, Abeta yeast res inactive, FUS yeast rescue inactive, Mito fusion yeast 1% and TDP43 rescue 28µM*.
`Cc1cccc(NC(=O)c2cc(S(=O)(=O)N(C)c3ccc(F)cc3)ccc2Cl)n1` gave aSyn yeast inh -4%, Abeta yeast res inactive, FUS yeast rescue inactive, Mito fusion yeast inconclusive and TDP43 rescue 11µM*.
`CCOC(=O)CCCC(=O)N1CCN(/[N+]([O-])=N/Oc2ccc([N+](=O)[O-])cc2[N+](=O)[O-])CC1` gave aSyn yeast inh -84%.
Screening CSc1ccccc1NC(=O)CCS(=O)(=O)c1nc(-c2ccc3c(c2)OCO3)cc(C(F)(F)F)n1 returned aSyn yeast inh -4%, Abeta yeast res inactive, FUS yeast rescue inactive and TDP43 rescue 11µM*.
`S=C1NC(c2ccccc2)=CC(c2ccccc2)N1` (stereo not drawn) gave aSyn yeast inh 17%, Abeta yeast res 13µM*, FUS yeast rescue inconclusive, Mito fusion yeast -1% and TDP43 rescue -25%.
`CCCC(=O)c1ccc(N2CCN(C(=O)c3ccccc3)CC2)c(F)c1` gave aSyn yeast inh -6%, Abeta yeast res inactive, FUS yeast rescue inconclusive, Mito fusion yeast 2% and TDP43 rescue inconclusive.
`CC(=O)N(Cc1c(C)nn(-c2ccccc2)c1Cl)c1ccc(Cl)cc1` gave aSyn yeast inh 18%, Abeta yeast res inactive, FUS yeast rescue inactive, Mito fusion yeast 1% and TDP43 rescue 6%.
Fc1ccc(-c2nc3c4ccccc4ccn3c2Cc2ccccc2C(F)(F)F)cc1 was read as aSyn yeast inh 16%, Abeta yeast res inconclusive, FUS yeast rescue inactive and TDP43 rescue inconclusive.
Screening CN(C1CCCCC1)S(=O)(=O)c1cccc(C(=O)Nc2ccccn2)c1 returned aSyn yeast inh 7%, Abeta yeast res inactive, FUS yeast rescue inactive, Mito fusion yeast -7% and TDP43 rescue 18µM*.
O=C(/C=C/c1cccs1)Nc1cccc(NC(=O)/C=C/c2cccs2)n1 was read as aSyn yeast inh -8%, Abeta yeast res inactive, FUS yeast rescue inactive, Mito fusion yeast 14µM* and TDP43 rescue 7.9µM*.
Screening COc1ccc(CN2CN3Cc4ccc(C)cc4C3CS2(=O)=O)cc1 (stereo not drawn) returned FUS yeast rescue inactive.
Screening COc1ccccc1C(=O)NC1CCCCCCC1 returned aSyn yeast inh 3%, Abeta yeast res inactive, FUS yeast rescue inactive, Mito fusion yeast 24% and TDP43 rescue 18µM*.
Screening O=C(C1CCN(S(=O)(=O)c2cccc3cccnc23)CC1)N1CCN(c2ccccn2)CC1 returned aSyn yeast inh -15%, Abeta yeast res inactive, FUS yeast rescue inactive, Mito fusion yeast 5% and TDP43 rescue 14%.

Assay outcomes (PubChem)
